Source: PubChem
The entries come from a sample that favours hits as a whole.
KDM5B inh: inhibitors of human KDM5B histone demethylase; Q9UGL1; KDM5B demethylase, FDH-coupled NADH fluorescence (FDH is formaldehyde dehydrogenase); Potency, µM (highest dose often 57.7 µM), hits mostly inhibitors; 220,000 compounds, 2.6% hits; active means well fitted inhibition curve with a large enough effect; further: 0% is about no effect; nearly all actives have a fitted effect of over 70% in size
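Compound dilutions met 200 nM (final) KDM5BΔAP for 10 min at room temperature before substrate addition. The substrate mix held 12.5 µM H3K4me3 with cofactors 25 µM α-ketoglutarate and 50 µM Fe²⁺. NADH signal gain over 30 min defined activity.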
Active calls of the source: *; i = inactive. Potency means the concentration at half of the fitted maximal effect.

SMILES	KDM5B inh
Cc1cc(COc2ccccc2)oc1C(=O)N1CC[C@@](C)(O)[C@@H](O)C1	i
Cc1nc(CN2CC3(CCN(C)C3)c3cc(C(=O)NCc4cccs4)ccc32)cs1 (stereo not given)	35µM*
CCNC(=O)NC(=O)COC(=O)c1c[nH]c2ccccc12	i
CN(C)CCCN1C(=O)CSC1c1ccc(Cl)c(Cl)c1 (stereo not given)	i
O=C(CCC[C@@H]1[C@H]2CCCN3CCC[C@@H](CN1Cc1ccccc1)[C@@H]23)N1CCOCC1	i
O=C(CN1C(=O)NC2(CCCC2)C1=O)Nc1ccccc1-c1ccccc1	i
Cc1ccc(C)c(COC(=O)c2cc(S(=O)(=O)N3CCCCC3)ccc2N2CCOCC2)c1	i
O=C(Cc1c[nH]c2ncc(-c3ccc(Oc4ccccc4)cc3)cc12)N1CCOCC1	40µM*
O=S(=O)(CCc1ccccc1)c1ccccc1	i
CC(=O)N[C@@H]1CN(Cc2cc(=O)n3[nH]cnc3n2)C[C@H]1c1ccc(C)o1	22µM*
COc1ccc(NC(=O)c2nnn3c2COC(c2ccc(F)cc2)C3)cc1Cl (stereo not given)	i
COc1ccc(C(=O)N2CCCC3(C2)C(=NC2CCCC2)NC(=O)N3c2cccnc2)cc1 (stereo not given)	i
O=C(c1n[nH]c2c1CCCCCC2)N1CCC(Cc2nncn2CC2CC2)CC1	i
Cc1ccccc1N(C)S(=O)(=O)c1nnc(NC(=O)C(C)C)s1	i
COc1ccccc1NC(=O)CSC1=Nc2ccccc2N=C(c2ccc(F)cc2)C1	i
COc1ccc(C(=O)N2CCn3c(nnc3C3CCNCC3)C2)cc1	i
O=C(CCc1ncc(-c2c(F)cccc2F)o1)NCCCN1CCOCC1	i
COc1ccc(OCC2(C)COc3ccc(C(=O)Nc4ccccc4)cc3N2)cc1 (stereo not given)	28µM*
Cc1csc(=NC(C)C)n1/N=C/C(C)c1ccccc1 (stereo not given)	i
Cc1noc(-c2ccc(OC3CN(C(=O)Cc4ccccc4)C3)cc2)n1	i
C=CCNC(=O)c1ccc(CN2C(=O)NC3(CCS(=O)(=O)CC3)C2=O)cc1	i
COc1ccc(N2CCN(c3ncnc4c3cnn4-c3ccc(F)cc3)CC2)cc1	i
CCOC(=O)N1CCN(C(C(=O)O)c2c[nH]c3c(OC)cccc23)CC1 (stereo not given)	i
O=C1NCCOCCCN(C(=O)c2ccco2)[C@H]2CCCC[C@@H]12	i
Cc1cc(N2CCN(Cc3ccc(F)c(F)c3)C(CCO)C2)nc(N)n1 (stereo not given)	i
SMILES	KDM5B inh
CN1CCC(Oc2ccc(C(=O)NCCc3ccncc3)cn2)CC1	i
CNC(=O)CCn1ncc2cc(OCc3ccccc3-c3c(C)noc3C)ccc21	i
O=C(c1cc2n(n1)CC(c1ccc(Cl)cc1)OC2)N1CCN(c2ccc(Cl)cc2)CC1 (stereo not given)	i
COc1ccc(-c2ccc(CN)cc2)cc1	i
CCn1cc(S(=O)(=O)N2CCC(c3noc(-c4cccnc4)n3)C2)cn1 (stereo not given)	i
CC(=O)c1ccc(NS(=O)(=O)c2ccc3[nH]c4c(c3c2)CCCC4)cc1	i
Cc1cc(C(=O)N2CC(Oc3ccc(-c4nc(-c5ccccc5)no4)cc3)C2)nn1C	i
COc1ccc(-c2cc3c(=O)n(CCNC(=O)c4cccc(N(C)C)c4)ccn3n2)cc1	35µM*
O=C(O)C1CCc2nnc(C3CCCN(C(=O)c4ccc5c(c4)OC(F)(F)O5)C3)n21 (stereo not given)	i
CC(C)CCC1(CCNCc2ccc(OC(C)C)cc2)CCOC(C)(C)C1 (stereo not given)	i
COc1ccc(OC)c(-n2c(=O)[nH]c3cc(C(=O)NCCc4ccc(OC)c(OC)c4)ccc3c2=O)c1	i
Cc1ccc(-n2nc(C)c3nc(CCC(=O)Nc4ccc(F)cc4)c(=O)n(C)c32)cc1	i
C=C(C)COc1cccc(NC(=O)c2ccccc2)c1	i
O=[S+]1([O-])NC2(CCN(Cc3ccc(Cl)s3)CC2)COc2ccccc21	71µM*
COc1ccc(CN2C(=O)COC[C@H]2C(=O)Nc2cc(C)c(Cl)cc2OC)cc1	i
CC(C)(C)c1ccc(C(=O)Nc2nc3c(s2)C[C@@H]2[C@](C)(CO)[C@H](O)CC[C@@]2(C)[C@@H]3CC(=O)N2CCOCC2)cc1	28µM*
Cc1nc(CN2CC3(CCN(C)C3)c3cc(C(=O)NCC4CC4)ccc32)cs1 (stereo not given)	28µM*
CN(CC(=O)NC(=O)NC1CCCCC1)CC(=O)Nc1ccc(Cl)cc1	i
Cc1ccc(-c2cc(C(=O)NC3CC3)c3ccccc3n2)cc1	i
COc1ccccc1-n1nc(-c2c(C)nc3scc(CC(=O)NCCC(C)C)n3c2=O)cc1C	28µM*
COc1ccc(NC(=O)Cn2ccn3nc4c(c3c2=O)CC(C)CC4)cc1OC (stereo not given)	i
Cc1ccc(C(=O)NC2CCCN(c3cc(-c4ccccc4)[nH]n3)C2)cn1 (stereo not given)	i
COC[C@H]1CCCN1Cc1cn(-c2ccccc2C)nc1-c1ccc(OC)c(F)c1	i
